Here are results for 20 compounds from PubChem BioAssay.

As a reminder, the inhibition is the change of the read-out against control, counted positive when it falls.

Experiment [1] can be described thus: antimalarial activity against Dd2 strain (AID 2302;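 active = growth inhibition above 50% at the single 2 µM test dose, taken to imply half-maximal potency below 2 µM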;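 also: 0% = DMSO untreated growth and 100% = chloroquine plus artemisinin killed control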). To be noted: P. falciparum Dd2 in RBCs, LDH growth readout, 72 h; at 2 µM; active compounds read high.
The nature of experiment [2]: human hepatoma cell viability loss – ATP luminescence, cytotoxicity control for P. falciparum antimalarial project, primary screen (AID 2303;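 active = inhibition above 50%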;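 also: 0% = DMSO wells and 100% = digitonin-killed cells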). To be noted: HepG2 viability, 24-48 h, at 10 µM, active compounds read high.
The target of experiment [3] is L-lactate dehydrogenase (Plasmodium falciparum (isolate CDC / Honduras)) (UniProt Q27743). The experiment is described as follows: PfLDH activity inhibition – cell lysate, 3D7 strain, counter-screen for P. falciparum growth inhibition project (AID 2304).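 Also: 0% = vehicle and 100% = reference inhibitor.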 To be noted: P. falciparum 3D7 crude extract, LDH APAD/NBT absorbance; at 2 µM; active compounds read high. (In general: Counterscreens check selectivity or assay interference.)
L-lactate dehydrogenase (Plasmodium falciparum (isolate CDC / Honduras)), sequence (Q27743 whole entry, looked up): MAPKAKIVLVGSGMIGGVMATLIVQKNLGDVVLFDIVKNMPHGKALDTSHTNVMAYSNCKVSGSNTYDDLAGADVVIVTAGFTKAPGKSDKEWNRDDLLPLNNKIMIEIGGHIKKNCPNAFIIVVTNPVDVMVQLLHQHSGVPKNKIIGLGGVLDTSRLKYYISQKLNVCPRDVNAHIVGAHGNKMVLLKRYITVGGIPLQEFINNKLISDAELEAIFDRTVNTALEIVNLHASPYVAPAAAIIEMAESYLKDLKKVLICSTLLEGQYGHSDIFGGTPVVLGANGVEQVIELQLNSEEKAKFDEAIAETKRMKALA

Experiment [4] is described as follows: inhibition of 3D7 malaria parasite growth – strain 3D7 (AID 2306).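 Also: 0% = DMSO wells and 100% = chloroquine plus artemisinin control wells.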 Particulars: P. falciparum 3D7 erythrocytic growth, LDH absorbance, 72 h; at 2 µM; active compounds read high.
For experiment [5], the target named is Calcium-dependent protein kinase 1 (Plasmodium falciparum (isolate 3D7)) (UniProt P62344). The experiment is described as follows: PfCDPK1 kinase inhibitors, biochemical, TCAMS library (AID 1159585; cut-off not given, nearly all actives have IC50 up to about 0.98 µM;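 also: inhibitors leave more ATP so luminescence rises with inhibition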). To be noted: recombinant PfCDPK1, Kinase-Glo ATP depletion luminescence. (In general: Kinase-Glo reads ATP consumption through a luciferase reaction.)
Calcium-dependent protein kinase 1 (Plasmodium falciparum (isolate 3D7)), sequence (P62344 whole entry, looked up): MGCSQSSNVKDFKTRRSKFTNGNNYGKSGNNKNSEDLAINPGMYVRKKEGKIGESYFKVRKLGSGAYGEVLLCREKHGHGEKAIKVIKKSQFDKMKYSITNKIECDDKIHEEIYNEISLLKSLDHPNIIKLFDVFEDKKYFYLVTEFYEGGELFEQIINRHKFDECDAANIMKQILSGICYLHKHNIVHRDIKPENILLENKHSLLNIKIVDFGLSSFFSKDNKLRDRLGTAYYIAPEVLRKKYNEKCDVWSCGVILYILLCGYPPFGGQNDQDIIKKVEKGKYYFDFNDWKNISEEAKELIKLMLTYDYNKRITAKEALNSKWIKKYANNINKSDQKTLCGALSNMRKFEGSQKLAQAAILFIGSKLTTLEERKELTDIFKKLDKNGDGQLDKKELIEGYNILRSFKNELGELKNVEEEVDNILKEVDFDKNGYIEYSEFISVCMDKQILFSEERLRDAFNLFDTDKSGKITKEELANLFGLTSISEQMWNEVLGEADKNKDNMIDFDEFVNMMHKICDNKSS
For experiment [6], the target named is Plasmodium falciparum protein kinase 6 (PK6, PF3D7_1337100) (UniProt Q8IDW1). The experiment is described as follows: PfPK6 kinase inhibitors, biochemical, TCAMS library (AID 1159586). To be noted: recombinant PfPK6, Kinase-Glo ATP depletion luminescence.
Plasmodium falciparum protein kinase 6 (PK6, PF3D7_1337100), sequence (Q8IDW1 1-305): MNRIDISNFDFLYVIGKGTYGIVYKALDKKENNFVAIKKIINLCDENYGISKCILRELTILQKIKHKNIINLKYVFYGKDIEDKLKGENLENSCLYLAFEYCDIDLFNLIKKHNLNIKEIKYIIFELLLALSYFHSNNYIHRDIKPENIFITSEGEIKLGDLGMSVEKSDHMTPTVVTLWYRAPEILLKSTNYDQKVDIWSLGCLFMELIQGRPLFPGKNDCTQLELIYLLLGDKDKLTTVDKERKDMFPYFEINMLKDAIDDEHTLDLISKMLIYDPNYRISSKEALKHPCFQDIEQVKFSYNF
Experiment [7] concerns the target Protein kinase 7 (PK7), Plasmodium falciparum 3D7 (PF3D7_0213400) (UniProt Q7YTF7). As to the kind of experiment: inhibition of Plasmodium PK7 catalytic activity – biochemical, TCAMS antimalarial set, Kinase-Glo luminescence (AID 1159587). Particulars: recombinant PfPK7, Kinase-Glo ATP depletion luminescence.
Experiment [8] has as its target Calcium-dependent protein kinase 4 (Plasmodium falciparum (isolate 3D7)) (UniProt Q8IBS5). As to the kind of experiment: PfCDPK4 kinase inhibitors, biochemical, TCAMS library (AID 1159588; cut-off not given, nearly all actives have IC50 up to about 0.91 µM). To be noted: recombinant PfCDPK4, Kinase-Glo ATP depletion luminescence.

Unmarked numbers belong to inactive results. For some of these results: Results with a measured potency or affinity are listed apart. Activity calls are given as the source filed them. Unless noted, no rule for the calls is given here.

Calcium-dependent protein kinase 4 (Plasmodium falciparum (isolate 3D7)), sequence (Q8IBS5 whole entry, looked up): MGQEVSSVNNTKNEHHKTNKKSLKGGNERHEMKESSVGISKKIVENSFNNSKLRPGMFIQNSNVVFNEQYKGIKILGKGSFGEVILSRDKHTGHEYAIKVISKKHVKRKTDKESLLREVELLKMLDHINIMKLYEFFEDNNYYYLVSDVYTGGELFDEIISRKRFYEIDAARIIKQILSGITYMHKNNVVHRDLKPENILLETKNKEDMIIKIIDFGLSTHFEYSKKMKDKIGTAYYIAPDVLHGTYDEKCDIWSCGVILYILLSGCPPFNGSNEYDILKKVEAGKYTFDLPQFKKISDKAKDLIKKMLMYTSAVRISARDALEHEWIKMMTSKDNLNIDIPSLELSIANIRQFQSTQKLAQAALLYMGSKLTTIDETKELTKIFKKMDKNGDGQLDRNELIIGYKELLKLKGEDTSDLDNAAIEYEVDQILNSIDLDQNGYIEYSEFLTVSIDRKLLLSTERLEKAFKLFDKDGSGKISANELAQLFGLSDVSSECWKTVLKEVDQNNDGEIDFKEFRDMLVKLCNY
Protein kinase 7 (PK7), Plasmodium falciparum 3D7 (PF3D7_0213400), sequence (Q7YTF7 1-343): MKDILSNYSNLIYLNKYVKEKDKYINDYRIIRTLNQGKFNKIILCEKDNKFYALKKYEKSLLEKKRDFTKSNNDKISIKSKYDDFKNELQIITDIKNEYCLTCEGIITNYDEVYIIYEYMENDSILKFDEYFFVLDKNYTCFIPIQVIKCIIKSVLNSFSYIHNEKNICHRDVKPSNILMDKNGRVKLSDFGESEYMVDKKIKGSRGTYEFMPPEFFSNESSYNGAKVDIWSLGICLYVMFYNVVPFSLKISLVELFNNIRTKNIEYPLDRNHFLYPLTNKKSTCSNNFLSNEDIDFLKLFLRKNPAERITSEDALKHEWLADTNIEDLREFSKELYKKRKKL

Turning to `COc1cc(C(=O)N2CCOC(CCN3CCC(Cc4ccc(F)cc4)CC3)(c3ccc(Cl)c(Cl)c3)C2)cc(OC)c1OC` (stereo not given), the growth inhibition in experiment [1] is 58% (active); in experiment [4] it was 88% (active). Further, the results for the inhibition in experiment [2] and in experiment [3] were 44% and -5%, respectively. Moreover, the result in experiment [5], in experiment [6], in experiment [7] and in experiment [8] was inactive.
With `CC(C)C[C@@H]1C(=O)N[C@H](C2Cc3ccccc3C2)C(=O)N1[C@@H](C(=O)O)c1ccc(F)cc1F`, the growth inhibition in experiment [1] was -2%; in experiment [4] it was 98% (active). In addition, the figures for the inhibition in experiment [2] and in experiment [3] were 10% and -1%, respectively. The result in experiment [5], in experiment [6], in experiment [7] and in experiment [8] was inactive.
Regarding `Cc1ccc(C)c(S(=O)(=O)Nc2ccc(Br)cc2C(=O)Nc2cccc(C(F)(F)F)c2)c1`, the growth inhibition in experiment [1] was 98% (active); in experiment [4] it was 81% (active). The inhibition in experiment [2] is 56% (active); in experiment [3] it was -7%. Also, the result in experiment [5], in experiment [6], in experiment [7] and in experiment [8] was inactive.
Turning to `COc1cc(Nc2ccnc3cc(-c4ccncc4)ccc23)cc(OC)c1OC`, the growth inhibition in experiment [1] was 39%; in experiment [4], 89% (active). Moreover, the results for the inhibition in experiment [2] and in experiment [3] were 9% and 0%, respectively. For the same compound, the outcome in experiment [5], in experiment [6], in experiment [7] and in experiment [8] was inactive.
In the case of `CCCCN(CCCC)CCCN(CCCN(CCCC)CCCC)c1cc(C)nc(Nc2ccc3cc(Br)ccc3c2)n1`, the values for the growth inhibition in experiment [1] and in experiment [4] were 99% (active) and 101% (active), respectively. Also, the inhibition in experiment [2] was 52% (active); in experiment [3], 5%. Further, the result in experiment [5], in experiment [6], in experiment [7] and in experiment [8] was inactive.
As to `Cc1ccc(NC(=O)Nc2ccc(S(=O)(=O)c3ccc(NC(=O)Nc4ccc(C)c(Cl)c4)cc3)cc2)cc1Cl`, the growth inhibition is 42% in experiment [1] and 99% (active) in experiment [4]. The figures for the inhibition in experiment [2] and in experiment [3] were 49% and 4%, respectively. Also, the result in experiment [5], in experiment [6], in experiment [7] and in experiment [8] was inactive.
Consider `CN1CCC(Oc2ccc(Nc3nccc(NCC(O)c4ccccc4)n3)cc2Cl)CC1` (stereo not given), for which the growth inhibition is 99% (active) in experiment [1] and 102% (active) in experiment [4]. The figures for the inhibition in experiment [2] and in experiment [3] were 46% and 0%, respectively. Further, the outcome in experiment [5], in experiment [6], in experiment [7] and in experiment [8] was inactive.
For `CNC(=O)/C=C/c1cc(NC(=O)Nc2ccnc3c(Br)cccc23)ccc1OC`, the growth inhibition in experiment [1] is 68% (active); in experiment [4], 95% (active). Besides, the inhibition in experiment [2] is 12%; in experiment [3], 1%. Besides, the result in experiment [5], in experiment [6], in experiment [7] and in experiment [8] was inactive.
Consider `O=C(c1ccc(-c2ccc(-c3nc4ccc(C(F)(F)F)cc4[nH]3)s2)cc1)N1CCN(CCc2ccccc2)CC1`, for which the growth inhibition was 60% (active) in experiment [1] and 98% (active) in experiment [4]. In addition, the inhibition is 23% in experiment [2] and -5% in experiment [3]. The outcome in experiment [5], in experiment [6], in experiment [7] and in experiment [8] was inactive.
Consider `CS(=O)(=O)c1ccc(-c2cc(C(F)(F)F)nc(N[C@@H]3CCCC[C@H]3OCc3ccccc3)n2)cc1`, for which the values for the growth inhibition in experiment [1] and in experiment [4] were 99% (active) and 100% (active), respectively. For the same compound, the inhibition in experiment [2] is 8%; in experiment [3] it was 5%. In addition, the result in experiment [5], in experiment [6], in experiment [7] and in experiment [8] was inactive.
On to `Cn1c(Cc2ccccc2)nnc1Sc1ccc(C#N)c([N+](=O)[O-])c1`, for which the growth inhibition in experiment [1] is 29%; in experiment [4], 93% (active). For the same compound, the inhibition in experiment [2] and in experiment [3] was -5% each time. The result in experiment [5], in experiment [6], in experiment [7] and in experiment [8] was inactive.
Consider `O=[N+]([O-])c1ccc(Nc2nc(NN=Cc3cccc(O)c3)nc(N3CCCC3)n2)cc1`, for which the growth inhibition in experiment [1] is 9%; in experiment [4] it was 88% (active). Further, the inhibition is -6% in experiment [2] and -5% in experiment [3]. Also, the outcome in experiment [5], in experiment [6], in experiment [7] and in experiment [8] was inactive.
Consider `COc1ccc(N2CCN(c3nc(N)c4cc(OC)c(OC)cc4n3)CC2C)cc1` (stereo not given), for which the growth inhibition in experiment [1] was 0%; in experiment [4] it was 95% (active). Also, the figures for the inhibition in experiment [2] and in experiment [3] were 8% and 0%, respectively. Further, the outcome in experiment [5], in experiment [6], in experiment [7] and in experiment [8] was inactive.
For `CCNc1cc(C(=O)N[C@@H](Cc2ccc(F)c(F)c2)[C@H](O)CNC2CCCCC2)cc(N2CCCCS2(=O)=O)c1`, the values for the growth inhibition in experiment [1] and in experiment [4] were 84% (active) and 100% (active), respectively. The inhibition is 1% in experiment [2] and -2% in experiment [3]. For the same compound, the outcome in experiment [5], in experiment [6], in experiment [7] and in experiment [8] was inactive.
For the compound `COc1cccc(-c2ccc(C(=O)NCC3CCCN(Cc4cccc(C(F)(F)F)c4)C3)s2)c1` (stereo not given), the growth inhibition in experiment [1] was 18%; in experiment [4], 85% (active). Also, the values for the inhibition in experiment [2] and in experiment [3] were 10% and 0%, respectively. For the same compound, the outcome in experiment [5], in experiment [6], in experiment [7] and in experiment [8] was inactive.
Take `CCC(=O)NC(c1ccco1)c1cc(Cl)c2cccnc2c1O` (stereo not given): the growth inhibition is 74% (active) in experiment [1] and 89% (active) in experiment [4]. For the same compound, the inhibition in experiment [2] is 58% (active); in experiment [3] it was -5%. Besides, the outcome in experiment [5], in experiment [6], in experiment [7] and in experiment [8] was inactive.
Take `CCC(C)CN1CCN(c2ccc(NC(=O)c3cccs3)cc2)C(C)C1` (stereo not given): the growth inhibition in experiment [1] and in experiment [4] was 95% (active) in each case. Further, the figures for the inhibition in experiment [2] and in experiment [3] were -4% and -2%, respectively. The result in experiment [5], in experiment [6], in experiment [7] and in experiment [8] was inactive.
Turning to `CC1CCN(CCNC(=O)c2ccc3c(=O)n(Cc4ccc(Cl)cc4)c(=S)[nH]c3c2)CC1`, the values for the growth inhibition in experiment [1] and in experiment [4] were 75% (active) and 101% (active), respectively. Further, the figures for the inhibition in experiment [2] and in experiment [3] were 6% and 4%, respectively. Besides, the outcome in experiment [5], in experiment [6], in experiment [7] and in experiment [8] was inactive.
As for `COc1ccccc1COc1c(C)nc(N)nc1N`, the growth inhibition in experiment [1] is 1%; in experiment [4], 98% (active). Further, the values for the inhibition in experiment [2] and in experiment [3] were 32% and -1%, respectively. The outcome in experiment [5], in experiment [6], in experiment [7] and in experiment [8] was inactive.
Consider `COc1cccc2[nH]c(NCCCNCc3cc(Br)cc(Br)c3)nc12`, for which the results for the growth inhibition in experiment [1] and in experiment [4] were 2% and 88% (active), respectively. Moreover, the inhibition in experiment [2] was 5%; in experiment [3] it was -8%. In addition, the result in experiment [5], in experiment [6], in experiment [7] and in experiment [8] was inactive.
